We go through nine molecules from PubChem BioAssay (Tox21).

“And” between values parts separate entries of the source, which are not always exact repeats. Equal values may be shown once. Results filed as inconclusive are left out. The source made the active and inactive calls. Unless noted, calls follow the shape of the full dose curve.

The nature of assay [1]: Nuclear factor erythroid 2-related factor 2/antioxidant responsive element (Nrf2/ARE) small molecule agonists: qHTS cell viability counter screen in human keratinocytes (AID 1919968; active = well fitted curve in the direction sought with a large enough effect in the repeat runs; an effect the other way counts as inactive or inconclusive; also: nearly all actives have a fitted effect of over 55% in size; also: potency is read from the fitted curve at half-maximal effect). The gist of the method: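 Cells of the KeratinoSens line were plated at 1,500 per well and left for 5 h before compound transfer from DMSO stocks. After a 23 h incubation (37 C, 5% CO2), CellTiter-Fluor was added. Signal was taken as fluorescence intensity 1 h later.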
On the technique in general: In qHTS, concentration-response curves come from the screen itself.

Assay [2] concerns the target KiSS-1 receptor (Homo sapiens) (UniProt Q969F8). The assay can be described thus: Human kisspeptin (KISS1R) small molecule agonists, calcium flux assay in KISS1R-HEK293 cells (AID 1920064; active = well fitted curve in the direction sought with a large enough effect in the repeat runs; an effect the other way counts as inactive or inconclusive). The method in brief:
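Cell line: HEK293, stable human KISS1R. Dye loading 1 h at 37 C after 18 h culture. Read: kinetic fluorescence, 480/540 nm, 3 min at 1 s intervals.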
On the technique in general: Calcium flux is commonly read through the fluorescence of an indicator in the cells.

Assay [3] can be described thus: G protein-coupled receptor (GPCR) small molecule agonists, calcium flux assay: HEK293 wild type cell line counter screen (AID 1920065). The method in brief: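 Tox21 10K compounds, 15 concentrations each in triplicate, pin-transferred in DMSO onto dye-loaded cells; kinetic read at 480/540 nm for 3 min, 1 s intervals.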
Assay [4] can be described thus: p53 small molecule agonists, cell-based qHTS assay with human liver microsomes: qHTS cell viability counter screen (AID 1963579). Also: nearly all actives have a fitted effect of over 45% in size. The gist of the method: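 Luminescent CellTiter-Glo read-out, 30 min at room temperature, gauged cytotoxicity in p53RE-bla cells exposed 16 h at 37 C to DMSO-dissolved compounds with metabolic activation by human liver microsomes and NADPH, each 0.5 mg/mL final.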

A short description of assay [5]: p53 small molecule agonists, cell-based qHTS assay with rat liver microsomes: qHTS cell viability counter screen (AID 1963580). Also: nearly all actives have a fitted effect of over 45% in size. The gist of the method: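 After the beta-lactamase ratio was read, CellTiter-Glo was added to the same wells and luminescence measured at 30 min; cells had been treated 16 h at 37 C with compounds, rat liver microsomes and NADPH (0.5 mg/mL final each).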

Assay [6] in a line: p53 small molecule agonists, cell-based qHTS assay: qHTS cell viability counter screen (AID 1963581). Also: nearly all actives have a fitted effect of over 45% in size. The gist of the method:
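ATP content measured by luminescence in HCT-116 p53RE-bla cells treated 16 h at 37 C, same wells as the reporter screen.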

Assay [7] has as its target 5-hydroxytryptamine receptor 2A (Homo sapiens) (UniProt P28223). The assay can be described thus: 5-hydroxytryptamine receptor 2A (HTR2A) small molecule agonists, cell-based qHTS assay (AID 1963587). Also: nearly all actives have a fitted effect of over 30% in size. The method in brief:
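CHO cells stably expressing human HTR2A, plated 18 h, loaded with calcium dye 1 h at 37 C. Agonist mode: compounds added and intracellular calcium fluorescence recorded kinetically for 2 min at 1 sec intervals.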

Assay [8] deals with Muscarinic acetylcholine receptor M1 (Homo sapiens) (UniProt P11229). Put plainly: Cholinergic receptor muscarinic 1 (CHRM1) small molecule antagonists, cell-based qHTS assay (AID 1963588). Also: nearly all actives have a fitted effect of over 40% in size. The method in brief:
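Compounds were tested at 15 concentrations in three independent runs. Dye-loaded CHRM1-CHO cells were exposed 5 min at room temperature before stimulation by acetylcholine added at 50nM. Intracellular calcium was read kinetically on FDSS for 3 min.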

The target is the same in assay [9]. Put plainly: Cholinergic receptor muscarinic 1 (CHRM1) small molecule agonists, cell-based qHTS assay (AID 1963589). Also: nearly all actives have a fitted effect of over 35% in size. The gist of the method: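 Homogeneous fluorescence calcium flux, agonist mode. Human M1-expressing CHO cells; compound dosed at 15 concentrations, three independent runs; signal sampled every 1 sec.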
Assay [10] is described as follows: cAMP Responsive Elements (CRE) small molecule antagonists, cell-based qHTS assay (AID 1963591; active = well fitted inhibition curve with a large enough effect in the signal ratio in the repeat runs, not every such curve was filed as active; the % refers to the signal ratio). The gist of the method:
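First, CRE-bla HEK293T cells settled 18 h at 37 C. Next, compound and 0.25 uM final NKH477 were applied for 3 h. Last, LiveBLAzer B/G substrate was loaded for 2 h at room temperature.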

The target of assay [11] is Beta-2 adrenergic receptor (Homo sapiens) (UniProt P07550). The assay can be described thus: Adrenergic beta2 receptor (ADRB2) small molecule antagonists, cell-based qHTS assay (AID 1963592). Also: series mostly up to about 92 µM; nearly all actives have a fitted effect of over 50% in size. The method in brief: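 Assay format: CHO-ADRB2 cells, 18-20hr seeding at 37C/5% CO2, then compound plus 1nM isoproterenol agonist mix for 0.5hr RT. Homogeneous time-resolved fluorescence cAMP detection after 1hr, expressed as 665/615 nm ratio.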

Assay [12] addresses D(2) dopamine receptor (Homo sapiens) (UniProt P14416). Put plainly: Dopamine D2 receptor (DRD2) small molecule agonists, cell-based qHTS assay (AID 1963594). Also: nearly all actives have a fitted effect of over 35% in size. The gist of the method:
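HEK293 cells stably expressing human DRD2, pre-treated with PDE inhibitor Ro20-1724 (0.1 mM final) and compound 10 min at room temperature, then stimulated with NKH477 (200nM […]) for 30 min. cAMP read by HTRF (665/620 nm).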

Assay [13] shares this target. Put plainly: Dopamine D2 receptor (DRD2) small molecule antagonists, cell-based qHTS assay (AID 1963595; active = well fitted inhibition curve with a large enough effect in the signal ratio in the repeat runs, with a control signal flat; the % refers to the signal ratio). The gist of the method: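 In this cell-based antagonist screen, compounds act for 10 min at room temperature before a 30 min challenge with 12 nM quinpirole and 200 nM NKH477. cAMP is quantified by HTRF competition in DRD2-HEK293 cells containing 0.1 mM Ro20-1724.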

Assay [14] can be described thus: p53 small molecule agonists, cell-based qHTS assay with human liver microsomes (AID 1963577).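 Also: p53 response element beta-lactamase reporter cells with liver microsomes plus NADPH.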 The method in brief:
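p53RE-bla cells; 5 h settle, 37 C/5% CO2; cpd + HLM 0.5 mg/mL + NADPH 0.5 mg/mL (final); 16 h 37 C; LiveBLAzer 2 h RT dark; fluorescence readout.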

The nature of assay [15]: p53 small molecule agonists, cell-based qHTS assay with rat liver microsomes (AID 1963578). The method in brief:
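Rat liver microsome activation: microsomes 0.5 mg/mL, NADPH 0.5 mg/mL final; p53RE-bla cells, 16 h 37 C; LiveBLAzer readout, 2 h RT dark.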

A short description of assay [16]: cAMP Responsive Elements (CRE) small molecule agonists, cell-based qHTS assay (AID 1963590). The method in brief:
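HEK 293T cells stably bearing CRE-bla were plated at 2,000 cells per well and rested 18 h. Compounds, positive controls or DMSO were added for 3 h at 37 C. LiveBLAzer B/G substrate was then loaded for 2 h at room temperature.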

Assay [17] has as its target Beta-2 adrenergic receptor (Homo sapiens) (UniProt P07550). Put plainly: Adrenergic beta2 receptor (ADRB2) small molecule agonists, cell-based qHTS assay (AID 1963593).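 Also: CHO cells stably overexpressing human ADRB2.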 The gist of the method: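 CHO cells stably over-expressing ADRB2 were plated overnight at 37C, then dosed with compounds plus a stimulation mix containing 100uM IBMX and 25uM Ro-20-1724 for 0.5hr at room temperature. cAMP was measured by HTRF competition, 1hr.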

Assay [18] deals with 5-hydroxytryptamine receptor 2A (Homo sapiens) (UniProt P28223). Put plainly: 5-hydroxytryptamine receptor 2A (HTR2A) small molecule antagonists, cell-based qHTS assay (AID 1963586). Also: nearly all actives have a fitted effect of over 45% in size. The gist of the method: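 CHO cells stably expressing human HTR2A were plated for 18 h at 37 C, then loaded with calcium dye for 1 h. Compounds were preincubated 5 min at room temperature before DOI (4 nM solution) was added. Kinetic fluorescence was read for 3 min.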

A short description of assay [19]: p53 small molecule agonists, cell-based qHTS assay (AID 1963582; active = well fitted activation curve with a large enough effect in the signal ratio in the repeat runs, not every such curve was filed as active; the % refers to the signal ratio). The method in brief: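 16 h compound exposure (37 C) of p53 response element–bla cells, preceded by 5 h recovery at 37 C/5% CO2; read-out via LiveBLAzer B/G FRET substrate, 2 h RT, fluorescence intensity.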

Sequence of 5-hydroxytryptamine receptor 2A (Homo sapiens) (P28223 whole entry, looked up): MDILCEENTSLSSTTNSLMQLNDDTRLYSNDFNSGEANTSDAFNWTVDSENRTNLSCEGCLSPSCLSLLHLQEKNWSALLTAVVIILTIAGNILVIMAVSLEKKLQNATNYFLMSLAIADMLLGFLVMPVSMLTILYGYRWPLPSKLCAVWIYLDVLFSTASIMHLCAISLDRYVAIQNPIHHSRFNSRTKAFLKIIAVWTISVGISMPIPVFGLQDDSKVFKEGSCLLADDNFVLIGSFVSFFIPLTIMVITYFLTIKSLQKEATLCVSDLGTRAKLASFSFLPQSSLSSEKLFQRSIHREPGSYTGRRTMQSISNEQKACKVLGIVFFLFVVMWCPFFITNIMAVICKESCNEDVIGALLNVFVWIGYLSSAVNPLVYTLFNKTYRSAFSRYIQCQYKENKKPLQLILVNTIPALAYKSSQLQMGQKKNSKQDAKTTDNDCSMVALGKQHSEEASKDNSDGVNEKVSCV
Sequence of KiSS-1 receptor (Homo sapiens) (Q969F8 whole entry, looked up): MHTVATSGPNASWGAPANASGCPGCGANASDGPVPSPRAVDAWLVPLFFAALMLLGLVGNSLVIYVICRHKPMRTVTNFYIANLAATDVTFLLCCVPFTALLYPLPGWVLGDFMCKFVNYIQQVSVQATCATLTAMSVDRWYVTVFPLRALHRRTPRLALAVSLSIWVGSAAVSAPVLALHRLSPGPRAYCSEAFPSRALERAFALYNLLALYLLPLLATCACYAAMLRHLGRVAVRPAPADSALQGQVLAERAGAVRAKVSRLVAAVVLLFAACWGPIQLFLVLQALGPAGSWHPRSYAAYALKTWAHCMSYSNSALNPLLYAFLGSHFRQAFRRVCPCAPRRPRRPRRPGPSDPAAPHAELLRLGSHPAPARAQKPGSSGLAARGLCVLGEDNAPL
Sequence of D(2) dopamine receptor (Homo sapiens) (P14416 whole entry, looked up): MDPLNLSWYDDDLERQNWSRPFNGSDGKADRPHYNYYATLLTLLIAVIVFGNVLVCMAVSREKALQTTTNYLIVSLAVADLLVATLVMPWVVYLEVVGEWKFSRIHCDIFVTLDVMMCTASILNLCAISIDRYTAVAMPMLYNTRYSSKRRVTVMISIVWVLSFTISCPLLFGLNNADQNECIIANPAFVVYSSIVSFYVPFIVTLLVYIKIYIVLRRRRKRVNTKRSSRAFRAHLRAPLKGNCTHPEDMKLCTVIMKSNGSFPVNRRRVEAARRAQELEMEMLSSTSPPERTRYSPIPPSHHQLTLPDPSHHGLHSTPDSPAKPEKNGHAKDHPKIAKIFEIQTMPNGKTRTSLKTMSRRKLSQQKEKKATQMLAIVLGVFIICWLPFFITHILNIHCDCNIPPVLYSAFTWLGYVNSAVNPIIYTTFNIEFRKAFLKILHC
Sequence of Beta-2 adrenergic receptor (Homo sapiens) (P07550 whole entry, looked up): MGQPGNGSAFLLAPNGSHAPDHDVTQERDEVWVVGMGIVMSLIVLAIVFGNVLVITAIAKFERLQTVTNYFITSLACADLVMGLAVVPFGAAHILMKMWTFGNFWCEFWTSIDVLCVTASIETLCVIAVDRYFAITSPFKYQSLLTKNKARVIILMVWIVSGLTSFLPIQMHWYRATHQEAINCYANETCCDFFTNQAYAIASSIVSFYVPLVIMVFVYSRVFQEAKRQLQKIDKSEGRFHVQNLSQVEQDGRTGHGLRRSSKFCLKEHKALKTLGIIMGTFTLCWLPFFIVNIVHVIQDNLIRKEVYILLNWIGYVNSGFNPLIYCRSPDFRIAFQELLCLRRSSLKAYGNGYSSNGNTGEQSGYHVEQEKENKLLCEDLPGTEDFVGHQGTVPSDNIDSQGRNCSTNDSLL
Sequence of Muscarinic acetylcholine receptor M1 (Homo sapiens) (P11229 whole entry, looked up): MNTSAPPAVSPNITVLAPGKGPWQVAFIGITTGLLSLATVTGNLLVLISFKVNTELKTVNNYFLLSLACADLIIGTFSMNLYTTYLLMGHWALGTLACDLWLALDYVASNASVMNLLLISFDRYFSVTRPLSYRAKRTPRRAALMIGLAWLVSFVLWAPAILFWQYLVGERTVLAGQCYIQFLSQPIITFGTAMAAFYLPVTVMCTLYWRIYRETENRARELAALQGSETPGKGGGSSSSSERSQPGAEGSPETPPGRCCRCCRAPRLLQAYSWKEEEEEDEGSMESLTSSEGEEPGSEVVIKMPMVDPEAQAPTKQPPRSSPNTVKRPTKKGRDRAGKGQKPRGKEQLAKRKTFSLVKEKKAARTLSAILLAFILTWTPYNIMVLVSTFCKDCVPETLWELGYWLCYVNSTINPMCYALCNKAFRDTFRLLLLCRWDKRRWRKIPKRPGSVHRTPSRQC

Consider `CCCCOCCOCCOC(=O)CCCCC(=O)OCCOCCOCCCC`, for which the Potency result in [1], in assay [2], in assay [3], in assay [4], in [5] and in assay [6] was “inactive” in each case. Further, the Potency result in assay [7], in assay [8], in [9], in assay [10], in assay [11] and in assay [12] was “inactive” throughout. Besides, the Potency result in [13] was “inactive”.
As for `O=S(=O)(O)c1cc(O)c(O)c(S(=O)(=O)O)c1`, the Potency result in assay [1], in assay [2], in [3], in assay [14], in [15] and in assay [4] was “inactive” throughout. For the same molecule, the Potency result in [5], in assay [6], in assay [7], in assay [8], in [9] and in assay [16] was “inactive” each time. Besides, the Potency entry in [10], in [11], in [17] and in assay [12] was “inactive” throughout.
Consider `C[C@@H]1CC(=O)NN=C1c1ccc(NN=C(C#N)C#N)cc1`, for which the Potency in assay [1] was 11.9 µM (active) and 21.1 µM (active). In addition, the Potency result in assay [2], in assay [3], in [4], in assay [5], in assay [6] and in assay [18] was “inactive” each time. In addition, the Potency entry in [7], in [8], in [11] and in assay [12] was “inactive” each time.
For the molecule `CC(C)Oc1ccc2c(=O)c(-c3ccccc3)coc2c1`, the Potency entry in assay [1], in assay [2], in [3], in assay [14], in [15] and in assay [4] was “inactive” in each case. Moreover, the Potency entry in assay [5], in assay [19], in [16], in assay [10], in [11] and in assay [17] was “inactive” each time. Also, the Potency entry in [12] and in assay [13] was “inactive” throughout.
As for `CCCCC(CC)CCC(CC(C)C)OS(=O)(=O)O` (stereo not drawn), the Potency entry in assay [1], in assay [2], in [3], in assay [14], in assay [15] and in [4] was “inactive” throughout. Also, the Potency entry in [5], in assay [6], in assay [18], in [7], in [9] and in [16] was “inactive” each time. The Potency entry in assay [11], in assay [17], in assay [12] and in assay [13] was “inactive” in each case.
With `CCOC=C(C(=O)OCC)C(=O)OCC`, the Potency entry in assay [1], in assay [2], in assay [3], in assay [14], in assay [15] and in [4] was “inactive” each time. Further, the Potency result in assay [5], in assay [6], in [18], in [7], in assay [8] and in assay [9] was “inactive” in each case. Moreover, the Potency result in assay [10], in assay [11], in [12] and in assay [13] was “inactive” each time.
For `COCCCC/C(=N\OCCN)c1ccc(C(F)(F)F)cc1`, the Potency entry in assay [1], in assay [2], in assay [3], in assay [14], in assay [4] and in assay [6] was “inactive” throughout. Moreover, the Potency result in assay [19], in [18], in assay [7], in assay [8], in assay [9] and in assay [10] was “inactive” each time. Further, the Potency entry in assay [11], in [17] and in [13] was “inactive” throughout.
Regarding `CC(=O)/C=C/C1C(C)=CCCC1(C)C` (stereo not drawn), the Potency result in assay [1], in assay [2], in [3], in [5], in [6] and in assay [18] was “inactive” throughout. Moreover, the Potency entry in [7], in assay [8], in [9], in [10], in [11] and in [17] was “inactive” each time. Further, the Potency result in assay [12] and in assay [13] was “inactive” each time.
`O=C1Nc2ccccc2C1(c1ccc(O)cc1)c1ccc(O)cc1`: the Potency result in assay [1], in assay [2], in [3], in [5], in [18] and in assay [7] was “inactive” throughout. The Potency result in assay [8], in assay [9], in assay [16], in assay [10], in assay [11] and in [12] was “inactive” throughout. Besides, the Potency entry in assay [13] is “inactive”.
